From PubChem
SMARCA2 activ: increases SMARCA2 function in MMTV reporter cells | MG213 cells, MMTV-luciferase reporter, dexamethasone, overnight | 370,000 tested, 1% active | activation, % at 9.1 µM | AID 652017; in the data active means activation above about 7.8%;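 further: 0% = vehicle wells and 100% = reference activator wells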
ssDAF-12 act: S. stercoralis DAF-12 activation, primary screen. HEK293 ssDAF-12/GRIP1 lit1-tk-luc reporter, luminescence; % of 3 µM dafachronic acid response. 370,000 tested, 1% active. AID 652126. activation, % at 6.8 µM;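 active means activation above the mean over all tested compounds plus 3 SD, cut at about 0.9% in these data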;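 further: 0% = DMSO-only wells and 100% = 3 µM delta7-dafachronic acid wells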
hgDAF-12 ag: hgDAF-12 agonism, primary luciferase screen; HEK293 GAL4-hgDAF12 UAS-luciferase reporter, agonist luminescence; normalized to butyrate control; activation, % at 6.8 µM; 370,000 tested, 1.8% active; AID 687014;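 active means activation above a cutoff set at the mean of all screened compounds plus 3 SD, cut at about 10% in these data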;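 further: 0% = DMSO wells and 100% = sodium butyrate wells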
DAX1 inh-1: blocks DAX1 repression of SF-1 activated StAR promoter; HEK293T StAR-luciferase reporter, SF-1/DAX-1 repression relief; 370,000 tested, 1.1% active; inhibition, % at 6.8 µM; AID 652010;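 active means inhibition above the mean over all tested compounds plus 3 SD, cut at about 3.6% in these data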;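 further: 0% = DAX-1 cells with DMSO and 100% = cells lacking DAX-1 with DMSO; higher inhibition means more luminescence from relief of DAX-1 repression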
DAX1 inh-2: NR0B1 (DAX1) inhibition; AID 504766; inhibition, % at 6.75 µM; HEK293 Gal4-DAX1 luciferase reporter, luminescence; 340,000 tested, 0.99% active;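 active means inhibition above the mean over all tested compounds plus 3 SD, cut at about 4.2% in these data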;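 further: 0% = DAX1-transfected cells with DMSO and 100% = empty-vector control cells with DMSO; inhibition shows as a rise in luminescence from relieved DAX1 repression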
Target sequence (P51843 207-470 limits assumed): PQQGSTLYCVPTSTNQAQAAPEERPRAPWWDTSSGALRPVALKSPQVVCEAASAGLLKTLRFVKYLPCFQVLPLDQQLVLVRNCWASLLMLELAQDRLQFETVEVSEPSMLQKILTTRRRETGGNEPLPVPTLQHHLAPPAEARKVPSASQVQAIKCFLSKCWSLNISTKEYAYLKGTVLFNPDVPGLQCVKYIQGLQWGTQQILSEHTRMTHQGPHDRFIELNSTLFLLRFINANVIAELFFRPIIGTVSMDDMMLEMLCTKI
hcDAF-12 act: activates DAF-12 receptor from parasite H. contortus; AID 652067; HEK293 hcDAF-12 lit1-tk-luc reporter, luminescence; 0% DMSO, 100% Δ7-dafachronic acid; 370,000 tested, 1.4% active; activation, % at 6.8 µM;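 active means activation above the mean of all tested compounds plus 3 SD, cut at about 5.5% in these data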;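 further: 100% = response to 3 µM Δ7-dafachronic acid high control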
Active calls of the source: *; / = not tested or not shown. A selection: hits, their analogues and other compounds. The true share with any hit is near 4.8%.

SMILES	SMARCA2 activ	ssDAF-12 act	hgDAF-12 ag	DAX1 inh-1	DAX1 inh-2	hcDAF-12 act
CCOC(=O)CSC1=C(C#N)C(c2ccc(Cl)cc2)CC(=O)N1 (configuration not stated)	-3	-2	2	-1	-1	-2
NC(=O)C1CCN(c2nc(-c3ccc(Oc4ccccc4)cc3)cs2)CC1	/	-2	2	/	/	0
CCOC(=O)C1CCCN(C(=O)c2ccc(-c3ccccc3Cl)o2)C1 (configuration not stated)	7	0	7	4.3*	0	0
CC(C)c1ccc(NC(=O)NN2CCOCC2)cc1	2	1.5*	13*	4.3*	5.0*	3
CN(C)S(=O)(=O)c1cc(NC(=O)CN2CCCc3ccccc32)ccc1Cl	-4	-1	0	-1	0	2
CCC(=O)NC1=C(Cl)C(=O)C(NC(=O)CC)=C(Cl)C1=O	8.6*	-1	-6	-1	-4	-1
Cn1c(-c2ccc(F)cc2)cc2onc(-c3c(F)cccc3Cl)c2c1=O	10*	1	11*	3	1	2
CCN(CCNC(=O)Nc1ccc(Cl)cc1)c1ccccc1	-3	-1	-2	-1	0	-2
O=c1c2ccccc2nc2ccc(NCc3cccs3)nn12	7	-1	6	2	4.7*	2
O=C(c1ccc(-c2ccccc2Cl)o1)N1CCN(c2ccccc2O)CC1	-2	0	1	0	1	4
CC1CCCC(NC(=O)CNC(=O)c2cccs2)C1C (configuration not stated)	0	-1	1	1	5.2*	0
CCN1C(=O)C(O)(C2COC(C)(C)CC2=O)c2ccccc21 (configuration not stated)	-3	-1	2	0	1	2
Nc1nnc(-c2ccc(Cl)c(Cl)c2)s1	3	-1	1	0	5.8*	3
CN1CCN(S(=O)(=O)c2ccc(C(=O)NC3CCCCC3)cc2)CC1	0	-1	1	1	1	1
CC(=O)C[C@H](O)CC(=O)[C@@H]1OC(=O)CCCCC/C=C/Cc2ccccc21	-2	-1	-1	0	0	1
CC(NCC(=O)NC(=O)NCCC1=CCCCC1)c1ccc(S(N)(=O)=O)cc1 (configuration not stated)	-3	-1	-2	2	0	0
O=C(CCCOc1ccccc1)Nc1nc2ccccc2[nH]1	-1	-1	12*	2	3	4
CCOC(=O)CC(=O)CSc1nc(-c2cccnc2)ccc1C#N	3	-1	-2	0	-1	0
O=C(O)C1CCC(CNS(=O)(=O)c2ccc(Cl)cc2)CC1 (configuration not stated)	-2	-1	0	0	0	-1
CC(C)(C)S(=O)(=O)N1C[C@H]2C(=C(CCO)C[C@H]3C(=O)N(c4ccccc4)C(=O)[C@H]32)[C@@H]1CCO	-4	-1	-1	0	/	-1
CC1CN(S(=O)(=O)c2cc(C(=O)NCCC3=CCCCC3)ccc2Cl)CC(C)O1 (configuration not stated)	1	-1	6	3.8*	-1	1
CCN1CCN(Cc2c(OC)ccc3ccccc23)CC1	-1	-1	1	0	2	-1
Nc1ccccc1C#Cc1ccccc1	6	0	6	1	3	3
CC1(C)Cc2nc3sc(C(=O)NCCCO)c(N)c3cc2CO1	-2	0	2	0	6.5*	4
COc1ccc(NC(=O)C2CCCN2S(=O)(=O)c2ccc3c(c2)CCC(=O)N3)c(OC)c1 (configuration not stated)	7.9*	-1	2	0	-1	-2
SMILES	SMARCA2 activ	ssDAF-12 act	hgDAF-12 ag	DAX1 inh-1	DAX1 inh-2	hcDAF-12 act
O=C1NC(=Nc2cccc(O)c2)S/C1=C\c1cccnc1	7.9*	-1	1	0	1	-2
Cc1nc(NCCCN2CCOCC2)c2cnn(-c3ccccc3)c2n1	2	0	12*	2	1	4
CCc1ccccc1NC(=O)C1COc2ccccc2O1 (configuration not stated)	-2	-1	0	1	3	0
CCOC(=O)c1ccc(NC(=S)Nc2ccccc2)cc1	1	1.2*	2	0	0	0
CN1CCN(C(=O)CCNC(=O)Cn2ccc3ccccc3c2=O)CC1	-2	-1	2	0	0	4
O=C(NCCN1CCCC1)c1ccc2c(c1)N(Cc1cccc(Cl)c1)C(=O)c1ccccc1S2(=O)=O	-3	-1	0	1	0	6.2*
Cn1ccnc1C1CCCCN1Cc1nc(-c2ccc(Cl)cc2)no1 (configuration not stated)	0	-1	12*	-1	1	0
CC(C)(C)n1ncc2c(=O)n(CC(=O)c3ccc(Cl)cc3)cnc21	5	0	12*	2	2	3
CC(=O)c1ccc(NC(=O)CSc2nc3nn(-c4ccccc4)c(=O)c-3c3n2CCCCC3)cc1	3	-1	3	2	1	-1
c1ccc(-c2noc(CC3CCCCC3)n2)nc1	5	-1	12*	3.9*	2	5
FC(F)(F)c1ccccc1CN1CCCc2nc(-c3ccc(Br)cc3)ccc21	5	2.6*	7	2	/	0
COc1ccc(C(=O)/C=C/Nc2ccc(C)cn2)cc1OC	3	0	10	4.0*	2	3
CCOc1ccc(N(CC(=O)NC(C)(C)C)S(=O)(=O)c2c(C)noc2C)cc1	0	-1	1	0	6.8*	0
O=C(NCCc1c[nH]c2ccccc12)c1cccnc1	-3	1.9*	2	1	4	3
COC(=O)[C@]12CCCCC=C1N(Cc1ccc(OC)cc1)C(=O)[C@@H]2CC(=O)NCCCN1CCCC1=O	-1	-1	-1	-1	/	0
CO[C@H]1CN(C)C(=O)c2cc(NS(=O)(=O)c3ccccc3)ccc2OC[C@@H](C)N(Cc2ccccn2)C[C@@H]1C	-4	0	0	-1	/	-1
CC(=O)c1cccc(NC(=O)C2CCN(C(=O)c3ccc([N+](=O)[O-])cc3)CC2)c1	0	2.3*	4	0	1	4
CCc1ccc(C2c3[nH]c4ccccc4c3CCN2C(=O)c2cc[n+]([O-])cc2)cc1 (configuration not stated)	0	-1	-2	-1	-2	1
O=C(O)c1ccc(N=NN2CCCCCC2)cc1	1	0	11*	3	2	4
COc1ccccc1NC(=S)NNC(=O)c1ccccc1	3	0	11*	2	1	0
CSc1nc(C)c(CCOCc2ccc(F)cc2)c(=O)[nH]1	-2	-2	2	-1	/	-2
CC(NC(=O)c1cc2ccccc2o1)C(=O)O (configuration not stated)	1	-1	0	0	1	-1
Cc1ccccc1NC(=O)COC(=O)c1ccccc1SCC(=O)N1CCCC1	0	-1	1	0	4.3*	-1
Oc1cccc(/C=N/Nc2ncnc3c2ncn3Cc2ccccc2)c1	0	-1	5	1	1	2
